Each structure is given as a SMILES string. Results filed as inconclusive are left out. Unmarked numbers belong to inactive results. Calls follow the shape of the dose curve; as a rule, active = well fitted curve in the direction sought with a large enough effect; inconclusive = small, poorly fitted or top-dose-only effect, or effect the other way, or another doubt; inactive = no such curve, though single readings can be large or run the other way.

Chain of Alpha-galactosidase A (Homo sapiens) (P06280 32-429 limits assumed): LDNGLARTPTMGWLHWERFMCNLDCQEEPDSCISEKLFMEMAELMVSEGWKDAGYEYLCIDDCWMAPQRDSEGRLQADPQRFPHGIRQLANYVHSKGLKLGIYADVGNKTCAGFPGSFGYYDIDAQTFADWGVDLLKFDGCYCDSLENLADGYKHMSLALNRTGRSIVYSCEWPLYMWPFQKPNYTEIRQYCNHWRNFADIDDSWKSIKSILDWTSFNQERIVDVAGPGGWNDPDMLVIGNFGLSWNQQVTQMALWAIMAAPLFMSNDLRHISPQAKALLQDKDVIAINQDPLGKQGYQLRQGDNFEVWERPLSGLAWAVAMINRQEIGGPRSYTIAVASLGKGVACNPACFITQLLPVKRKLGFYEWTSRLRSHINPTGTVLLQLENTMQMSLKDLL

The assay deals with Alpha-galactosidase A (Homo sapiens) (UniProt P06280). Description: Confirmation of Inhibitors of Human alpha-Galactosidase Using Spleen Homogenate. Also: 0% is about no effect. The note with it: alpha-galactosidase enzyme activity; series mostly up to 56.2 µM; activity change: at the top concentration. A digest of the protocol:
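Human spleen homogenate (1 ug) with 1 mM 4-methylumbelliferyl-alpha-D-galactopyranoside in citrate-phosphate pH 5.0, 0.01% Tween-20, 37C 40 min; compounds 0.5 nM–58 uM final. Stopped at pH 10, fluorescence Ex 365/Em 440; AC50 from Hill fits.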
Consider `CNC(=S)/N=C(\Nc1ccc(C)cc1)c1ccccc1`, for which the “activity change” value was 7.36% [at 23.6 µM].
In the case of `CC(=O)Nc1cccc2c1C(=O)NC2=O`, the “activity change” value is -6.6% [at 23.6 µM].
With `CC(=O)N1CCN(c2ccc(NCc3ccc(C)cc3)cc2)CC1`, the “activity change” value was -3.79%.
Consider `COc1ccccc1CCNC(=O)C1CCC(=O)N(C2CC2)C1` (configuration not stated), for which the “activity change” value is 1.87%.
`NC(=S)NN=C1c2cc(S(=O)(=O)N3CCOCC3)ccc2-c2ccc(S(=O)(=O)N3CCOCC3)cc21`: the “activity change” value is 5.73%.
The result for `Cc1cnc(C(=O)Nc2cc(S(=O)(=O)N3CCOCC3)ccc2N2CCN(C)CC2)cn1` reads 1.16%; that for `Clc1ccc(Nc2ncnc3ccc(Br)cc23)cc1`, -6.43% [at 23.6 µM].
With `CC(N=C(NC#N)Nc1ccncc1)C(C)(C)C` (configuration not stated), the “activity change” value is -1.81%.
With `O=c1ccc2cc(O)c(O)cc2o1`, the “activity change” value was 5.16%.
Regarding `O=C(Nc1cc(S(=O)(=O)N2CCOCC2)ccc1N1CCCC1)c1cc(=O)[nH]c2ccccc12`, the “activity change” value is -1.95% [at 23.6 µM].
Take `Cc1c(OCC(F)(F)F)ccnc1CS(=O)c1nc2ccccc2[nH]1` (configuration not stated): the “activity change” value is -5.23% [at 287 µM].
On to `CC1S/C(=N\N=C\c2cccc([N+](=O)[O-])c2)N(C(C)(C)C)C1=O` (configuration not stated), for which the “activity change” value was 0.894% [at 23.6 µM].
On to `CCc1ccc(-c2nc(-c3cc4ccc(OC(C)=O)cc4oc3=O)sc2C)cc1`, for which the “activity change” value is 2.98%.
The result for `O=S(=O)(c1ccc(Cl)cc1)N1CCOCC1` reads 5.93%; that for `COc1ccccc1NCC(=O)c1ccc(C)c(C)c1`, -6.57%; that for `CCOC(=O)C(CC)Sc1ncnc2c1c(-c1ccccc1)cn2-c1ccc(OC)cc1` (configuration not stated), -3.87%.
The result for `O=C(c1ccc2ccccc2c1)N1CCN(S(=O)(=O)c2ccccc2)CC1` reads 4.96%.
In the case of `CN(CCO)S(=O)(=O)c1ccc2c(c1)C(=NNC(N)=O)c1cc(S(=O)(=O)N(C)CCO)ccc1-2` it was 2.47%; in that of `O=C1c2cc(S(=O)(=O)N3CCOCC3)ccc2-c2ccc(S(=O)(=O)N3CCOCC3)cc21`, 11.1%; in that of `CCOC(=O)Cc1csc(NC(=O)NC2(C(F)(F)F)Oc3cc(Cl)c(Cl)cc3O2)n1`, 1.02%.
For the compound `Cc1c(C(=O)NCc2ccccc2F)oc2ccccc12`, the “activity change” value was 7.79%.
The result for `CCc1ccc(N=CC23c4ccccc4C(c4ccccc42)C2C(=O)N(c4ccc(OC)cc4)C(=O)C23)cc1` (configuration not stated) reads 1.98% [at 23.6 µM].
Take `Cc1ccc(-c2nc3ncccn3c2Nc2ccc3c(c2)OCO3)o1`: the “activity change” value is -5.26%.
On to `CCN1CCc2nc(NC(=O)CC(c3ccccc3)c3ccccc3)sc2C1`, for which the “activity change” value is -4.56%.
Consider `CCCCCCc1cc2cc(C(=O)NC)c(=N)oc2cc1O`, for which the “activity change” value is 71.6%.
For the compound `COc1ccc(/C=C/c2nnc(NC(=O)CSc3ccccc3)s2)cc1`, the “activity change” value was 8.53%.
For `CC(C)(C)OC(=O)NCCCC[C@H](NC(=O)c1[nH]cnc1C(=O)Nc1ccc(CNC(=O)OC(C)(C)C)cc1)C(=O)OC(C)(C)C`, the “activity change” value was -6.8%.
Consider `O=c1oc2ccc(Cl)cc2cc1-c1nc2c(s1)CCCC2`, for which the “activity change” value was 22.4%.
In the case of `O=C(Nc1nc2c(s1)CN(Cc1ccccc1)CC2)C1CCCC1`, the “activity change” value was -7.59%.
In the case of `COc1ccc(/C=C/c2nnc(NC(=O)CSc3ccc(C)cc3)s2)cc1`, the “activity change” value was 23.5%.
In the case of `Cc1ccc(N2CC(C(=O)NCc3ccc(C)n3C)CC2=O)cc1` (configuration not stated) it was -0.0186%.
As to `COc1ccc(C(=O)N2CCN(c3ccc([N+](=O)[O-])c(NCCc4ccc(OC)c(OC)c4)c3)CC2)cc1`, the “activity change” value was 8.32%.
For `CN(C)C=Nc1nc2ccccc2nc1N1CCCC1`, the “activity change” value was 12.4% [at 23.6 µM].
In the case of `Cc1ccccc1Nc1c(-c2cccs2)nc2cccc(C)n12` it was -6.82%; in that of `COc1ccc(/C=C(/NC(=O)c2ccccc2)C(=O)NC(Cc2c[nH]c3ccccc23)C(=O)O)cc1` (configuration not stated), -6.83%; in that of `Cc1cc(/C=N/Nc2ccc([N+](=O)[O-])cn2)c(C)n1-c1ccc(C(=O)O)cc1`, -6.23%.
Turning to `CN(C(=O)N1CCN(S(=O)(=O)c2ccccc2)CC1)c1ccccc1`, the “activity change” value was 14.8%.

(Values after PubChem BioAssay AID2108 (National Center for Advancing Translational Sciences (NCATS), 2009).)
